# According to ChEMBL document CHEMBL4808148, “HDAC6 screening dataset using tau-based substrate in an enzymatic assay yields selective inhibitors and activators” (2021):
# About 150 (2.7%) of roughly 5,600 compounds showed an effect of 50% or more. The list comes from a sample in which strong results are over-represented; it also holds similar structures and randomly drawn compounds.
# Biological target: T1, Protein deacetylase HDAC6 (Homo sapiens) (UniProt Q9UBN7)
# T1 sequence (whole entry): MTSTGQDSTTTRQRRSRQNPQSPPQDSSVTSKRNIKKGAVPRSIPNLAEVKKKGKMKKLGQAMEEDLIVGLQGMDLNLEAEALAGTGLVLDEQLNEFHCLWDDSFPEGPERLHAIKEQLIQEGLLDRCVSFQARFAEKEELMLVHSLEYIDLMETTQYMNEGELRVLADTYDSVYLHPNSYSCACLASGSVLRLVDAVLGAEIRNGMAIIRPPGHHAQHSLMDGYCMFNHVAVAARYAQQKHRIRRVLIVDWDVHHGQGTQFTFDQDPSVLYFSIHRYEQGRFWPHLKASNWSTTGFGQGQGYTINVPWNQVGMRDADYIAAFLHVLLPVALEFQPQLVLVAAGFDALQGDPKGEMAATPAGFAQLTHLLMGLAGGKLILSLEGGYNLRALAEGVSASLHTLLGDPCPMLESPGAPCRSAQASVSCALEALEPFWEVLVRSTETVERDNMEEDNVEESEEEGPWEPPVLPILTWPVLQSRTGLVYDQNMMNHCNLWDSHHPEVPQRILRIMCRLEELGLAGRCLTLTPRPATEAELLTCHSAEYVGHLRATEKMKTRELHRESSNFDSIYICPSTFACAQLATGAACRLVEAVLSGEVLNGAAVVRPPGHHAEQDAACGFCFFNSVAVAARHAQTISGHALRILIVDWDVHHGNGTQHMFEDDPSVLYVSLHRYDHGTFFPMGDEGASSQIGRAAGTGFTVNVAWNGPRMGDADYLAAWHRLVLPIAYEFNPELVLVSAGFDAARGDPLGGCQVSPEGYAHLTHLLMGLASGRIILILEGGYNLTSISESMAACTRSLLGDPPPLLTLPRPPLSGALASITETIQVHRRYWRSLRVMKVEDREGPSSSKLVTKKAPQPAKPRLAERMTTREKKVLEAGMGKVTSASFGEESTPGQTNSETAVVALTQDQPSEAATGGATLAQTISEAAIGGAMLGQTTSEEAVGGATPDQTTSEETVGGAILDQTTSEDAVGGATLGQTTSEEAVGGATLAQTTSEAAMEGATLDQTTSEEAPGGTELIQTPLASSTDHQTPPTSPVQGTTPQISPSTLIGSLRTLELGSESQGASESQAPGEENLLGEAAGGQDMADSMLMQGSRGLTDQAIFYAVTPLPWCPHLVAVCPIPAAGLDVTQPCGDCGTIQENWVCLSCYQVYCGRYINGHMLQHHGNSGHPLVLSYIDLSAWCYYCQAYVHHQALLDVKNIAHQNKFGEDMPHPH
# Conditions: at 10 µM
row,SMILES,inhibition
1,COc1ccccc1C(=O)Nc1cc2c(cc1N1CCCC1)n(C)c(=O)n2C,-4.48%
2,CCCCCCCCCCCCCCCC(=O)NCCO,-0.28%
3,O=c1c(-c2ccc(O)cc2)coc2cc(O)ccc12,76%
4,O=C(O)/C=C\c1c[nH]cn1,-0.7%
5,CCCCCCCCCCCCCCCCCCCCCC(=O)Nc1ccn([C@@H]2O[C@H](CO)[C@@H](O)[C@@H]2O)c(=O)n1,-7.93%
6,O=C(O)CC/C=C\C[C@@H]1CO[C@H](c2ccccc2Cl)O[C@@H]1c1ccccc1O,11.4%
7,C[C@H](NC(=O)Cc1cc(F)cc(F)c1)C(=O)N[C@H](C(=O)OC(C)(C)C)c1ccccc1,-6.8%
8,Cc1noc(C)c1-c1cc(O)cc(C(O)c2ccccc2)c1 (stereo not given),2.55%
9,COc1ccc(COc2ccc(Cc3cnc(N)nc3N)cc2OC)cc1,58.8%
10,CC(C)(C)/[N+]([O-])=C/c1ccc(S(=O)(=O)O)cc1S(=O)(=O)O,-5.01%
11,COc1ccc(C(C)=O)c(O)c1,0.72%
12,NS(=O)(=O)c1ccc(NC(=O)Nc2ccc(F)cc2)cc1,0.46%
13,Cc1[nH]c(/C=C2\C(=O)Nc3ccccc32)c(C)c1CCC(=O)O,8.55%
14,N[C@@H](C(=O)O)c1ccc(O)c(C(=O)O)c1,-2.24%
15,N[C@@H]1c2cccnc2[C@H](OC(=O)N2CCC(n3c(=O)[nH]c4ncccc43)CC2)CC[C@H]1c1cccc(F)c1F,-1.43%
16,O=C(/C=C/C=C/c1ccc2c(c1)OCO2)N1CCCCC1,61.2%
17,Cc1cc(CCCOc2c(C)cc(-c3noc(C(F)(F)F)n3)cc2C)on1,-3.38%
18,CC(=O)Nc1ccc(C(=O)Nc2ccccc2N)cc1,0.93%
19,O=C(/C=C/c1ccc(O)c(O)c1)c1ccc(O)cc1O,99.2%
20,O=C(Nc1ccc(F)cc1)N1CCc2ccccc2C1c1ccc(C(F)(F)F)cc1 (stereo not given),-5.96%
21,CN(C)C/C=C/C(=O)Nc1ccc(C(=O)Nc2cccc(Nc3ncc(Cl)c(-c4c[nH]c5ccccc45)n3)c2)cc1,-4.86%
22,C/N=c1/nc(-c2ccccc2)n(-c2ccccc2)s1,69.9%

row,SMILES,inhibition
1,C[C@H](N)C(=O)O,-3.75%
2,Clc1cccc(/C=N/C=N/c2cccc(Cl)c2)c1,1.42%
3,O=C(O)c1ccc(CN2CCC(CN[C@@H]3C[C@H]3c3ccccc3)CC2)cc1,8.19%
4,COc1ccc(-c2cc(=O)c3c(OC)c(OC)c(OC)c(OC)c3o2)cc1OC,-7.64%
5,CC(=O)N[C@H](Cc1c[nH]c2ccccc12)C(=O)OCc1cc(C(F)(F)F)cc(C(F)(F)F)c1,-8.38%
6,COc1ccc(-c2coc3cc(O)cc(O)c3c2=O)cc1,63.1%
7,CCCCCCCCCCCCCCCCNc1ccc(C(=O)O)cc1,2.63%
8,CC[C@H](CC[C@@H](C)[C@H]1CC[C@H]2[C@@H]3CC=C4C[C@@H](O[C@@H]5O[C@H](CO)[C@@H](O)[C@H](O)[C@H]5O)CC[C@]4(C)[C@H]3CC[C@]12C)C(C)C,2.47%
9,N=C(N)NC(=N)Nc1cccc(Cl)c1,-4.52%
10,CO[C@H]1/C=C/O[C@@]2(C)Oc3c(C)c(O)c4c(O)c(cc(O)c4c3C2=O)NC(=O)/C(C)=C\C=C\C(C)[C@H](O)[C@@H](C)[C@@H](O)[C@@H](C)[C@H](OC(C)=O)[C@@H]1C (stereo not given in full),1.34%
11,C#C[C@]1(OC(C)=O)CC[C@H]2[C@@H]3CCC4=C/C(=N/O)CC[C@@H]4[C@H]3CC[C@@]21CC,5.83%
12,O=C(Nc1ccncc1)c1cc([N+](=O)[O-])ccc1Cl,-9.26%
13,CCOc1ccc(-n2c([C@@H](C)N(Cc3cccnc3)C(=O)Cc3ccc(OC(F)(F)F)cc3)nc3ncccc3c2=O)cc1,-2.97%
14,CN(C)C(=O)COC(=O)Cc1ccc(OC(=O)c2ccc(NC(=N)N)cc2)cc1,96.5%
15,Clc1cccc(C(c2ccc3[nH]cnc3c2)n2ccnc2)c1 (stereo not given),0.23%
16,O=C(NO)c1ccc2[nH]c(=O)c(CCCc3ccccc3)nc2c1,97.8%
17,CCN1C(=O)CNc2ncc(-c3ccc(-c4nc[nH]n4)nc3C)nc21,0.29%
18,CCCn1c(=O)[nH]c2nc(-c3ccc(S(=O)(=O)O)cc3)[nH]c2c1=O,1.08%
19,Nc1ccc(S(=O)(=O)Nc2ccccn2)cc1,2.21%
20,CCCCn1ccc(N2CCC(c3ccccc3)CC2)c(Cl)c1=O,42.8%
21,O=C(O)CCCCCCCC(=O)O,0.37%
22,OC(CN1CCNCC1)Cn1c2ccc(Br)cc2c2cc(Br)ccc21 (stereo not given),-4.75%

row,SMILES,inhibition
1,Cc1cc(O)c2c(c1)C(=O)c1cccc(O)c1C2=O,6.5%
2,O=C(NCC1CN(c2ccc(N3CCOCC3=O)cc2)C(=O)O1)c1ccc(Cl)s1 (stereo not given),2.41%
3,CC(C)Oc1ccc(Cc2ccc(NC3=NCCN3)cc2)cc1,18.9%
4,COc1cccc(/C=N/C=N/c2cccc(OC)c2)c1,89.1%
5,Cn1ccc2cc(NC(=O)Nc3cccnc3)ccc21,39.6%
6,Nc1nncs1,60.9%
7,O=Cc1ccc(CO)o1,-2.99%
8,COc1ccc(C(=O)NCc2ccc(OCCN(C)C)cc2)cc1OC,-3.31%
9,CNCCCC1(c2ccccc2)OC(C)(C)c2ccccc21 (stereo not given),-1.2%
10,CC(=O)CC(=O)O,-2.94%
11,Cc1ccc(CCCO)c(NCc2ccc3nc(NCCCN4CCOCC4)n(Cc4nc(C)ccc4O)c3c2)c1,-5.63%
12,O=c1c(O)c(-c2ccc(O)c(O)c2)oc2cc(O)ccc12,8.31%
13,N#Cc1ccc(-c2ccc(S(=O)(=O)Nc3cccc(N)n3)cc2)cc1,2.23%
14,C#Cc1cccc(Nc2ncnc3cc(OCCOC)c(OCCOC)cc23)c1,1.06%
15,COc1cc2nc(N3CCN(C(=O)C4COc5ccccc5O4)CC3)nc(N)c2cc1OC (stereo not given),-3.15%
16,CCOC(=O)c1ccc(OC(=O)CCCCCNC(=N)N)cc1,22.4%
17,C/C(O)=C(\C#N)C(=O)Nc1ccc(C(F)(F)F)cc1,98.6%
18,O=C(O)c1cc2ccccc2s1,-8.12%
19,O=c1c2ccccc2nc2n1CCCCC2,17.6%
20,CCCCOc1nc(N)c2c(n1)N(Cc1cccc(CN3CCCC3)c1)CC(=O)N2,3.13%
21,COCCOc1ccc(N2CCN(CCn3ncc4c3nc(N)n3nc(-c5ccco5)nc43)CC2)cc1,4.38%
22,CC(C)(N)c1cc(C(=O)N[C@@H]2CCc3ccc(Oc4ccnc5c4CCC(=O)N5)cc3C2)cc(C(F)(F)F)c1,-1.36%

row,SMILES,inhibition
1,Cn1c(-c2ccccc2)nnc1S(C)(=O)=O,-7.28%
2,CS(=O)(=O)c1ccc(Oc2cc(F)cc(C#N)c2)c2c1[C@H](O)C(F)(F)C2,-4.01%
3,Cc1cc(NC(=O)NCCN2CCC(O)(Cc3ccccc3)CC2)c2ccccc2n1,-3.32%
4,COc1ccc(Cl)c(Nc2nc3ccccc3nc2NS(=O)(=O)c2cccc(NC(=O)C(C)(C)N)c2)c1,-9.43%
5,O=c1cc(-c2ccc(O)cc2)oc2cc(O)cc(O)c12,66.2%
6,CC(C)(C)[C@H]1CC[C@H](CC2=C(O)C(=O)c3ccccc3C2=O)CC1,4.06%
7,COc1ccc(S(=O)(=O)Nc2cc(Cl)cc(Cl)c2OC)cc1N1CCNCC1,-0.38%
8,COc1ccc(C2C(=O)c3ccccc3C2=O)cc1,97.2%
9,CNC(=O)c1ccccc1Sc1ccc2c(/C=C/c3ccccn3)n[nH]c2c1,98.1%
10,O=C(O)CN1CCN(CC(=O)O)CCN(CC(=O)O)CCN(CC(=O)O)CC1,-2.86%
11,CCCCC1OC(=O)c2ccccc21 (stereo not given),4.45%
12,O=C(c1ccc2c(c1)OCO2)N1CCCCC1,-4.9%
13,OC[C@H]1O[C@@H](c2ccc(F)c(Cc3cc4ccccc4s3)c2)[C@H](O)[C@@H](O)[C@@H]1O,-2.47%
14,O=C(O)Cc1nn(Cc2nc3cc(C(F)(F)F)ccc3s2)c(=O)c2ccccc12,-1.1%
15,C=Cc1c(C)c2cc3nc(c(CC(=O)O)c4[nH]c(cc5nc(cc1[nH]2)C(C)=C5CC)c(C)c4C(=O)O)C(CCC(=O)O)C3C (stereo not given),8.5%
16,Cc1nc(-c2ccc(OCC(C)C)c(C#N)c2)sc1C(=O)O,98.8%
17,O=C(NC1CC1)c1cc(-c2cccs2)on1,60.8%
18,Cc1cc(C(=O)N2Cc3cnn(C)c3Nc3ccccc32)ccc1CNC(=O)N1CCC[C@H]1C(=S)N1CCCN(C)CC1,-1.87%
19,N#Cc1cccc(C(=O)Nc2cc(-c3ccccc3)nn2-c2ccccc2)c1,12.2%
20,N#CCNC(=O)c1ccc(-c2ccnc(Nc3ccc(N4CCOCC4)cc3)n2)cc1,-5.68%
21,O=C(O)c1ccc2nc(-c3cc(Cl)cc(Cl)c3)oc2c1,99.2%
22,N#C/C(=C\c1ccc(O)c(O)c1)C(=O)NCc1ccccc1,54.9%

row,SMILES,inhibition
1,Fc1ccc(-c2nc(-c3c(F)cccc3F)[nH]c2-c2ccncc2)cc1,-5.55%
2,CN(C)c1ccc2c(c1)Sc1cc(N(C)C)ccc1N2,32.3%
3,CS(=O)(=O)N1CCN(Cc2cc3nc(-c4cccc5[nH]ncc45)nc(N4CCOCC4)c3s2)CC1,3.78%
4,CC/C(=C(\c1ccc(O)cc1)c1ccc(OCCNC)cc1)c1ccccc1,-2.91%
5,Cc1[nH]nc(C(F)(F)F)c1Cc1sc2c(c1C(=O)N1C[C@](C)(O)CO1)c(=O)n(C)c(=O)n2C(C)C,7.6%
6,CCn1c(=O)c(-c2ccc(Cl)cc2Cl)cc2cnc(Nc3ccc(N4CCNCC4)c(F)c3)nc21,-3.08%
7,CCOc1ccc2nc(S(N)(=O)=O)sc2c1,1.88%
8,CC(C)[C@@H](CS(=O)(=O)C(C)C)N1C(=O)[C@@](C)(CC(=O)O)C[C@H](c2cccc(Cl)c2)[C@H]1c1ccc(Cl)cc1,-1.54%
9,O=C(/C=C/c1ccc(O)c(O)c1)O[C@H](Cc1ccc(O)c(O)c1)C(=O)O,3.24%
10,O=C(/C=C/c1cccc(S(=O)(=O)Nc2ccccc2)c1)NO,97.7%
11,N#Cc1c(N)nc(SCc2ncc[nH]2)c(C#N)c1-c1ccc(O)cc1,4.89%
12,CCOC(=O)c1ccc(O)cc1,-0.21%
13,CCCCCCOc1cc2c(cc1N(C)c1ncc(C(=O)O)cn1)C(C)(C)CCC2(C)C,0.82%
14,CCOc1cc(OCC)c(C(=O)CCC(=O)O)cc1OCC,-6.02%
15,Oc1ccc(/C=C/c2cc(O)cc(O)c2)cc1,85.4%
16,O=C1c2ccccc2C(=O)C1c1ccc(Br)cc1,86.8%
17,Cc1cccc(C#Cc2ccccc2)n1,94.7%
18,COc1cc(C(C)=O)ccc1O,4.49%
19,O=C1NC(=O)/C(=C/c2ccc(-c3ccc(F)cc3O)o2)S1,87%
20,COc1ccc(/C=C/C(=O)/C=C(O)/C=C/c2ccc(OC)c(OC)c2)cc1OC,4.07%
21,CC(=O)N[C@H]1[C@H]([C@H](O)[C@H](O)CO)O[C@](O)(C(=O)O)C[C@@H]1O,-7.16%
22,O=C(O)CCCN1C(=O)c2cccc3cccc(c23)C1=O,-1.41%
